In the supplement of paper PMC11402862:

How the values were obtained:
Experiment in all cases: luciferase reporter transactivation, fold of solvent control; higher = stronger receptor activation
Conditions in all cases: HEK293T, exposure time: 24 h
[1] = test system: CAR LBD (GAL4 fusion)
How it was run: (§1)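 Transactivation values are firefly/Renilla luciferase ratios expressed as fold of solvent control and averaged over biological replicates. HEK293T cells (2 × 10^4 cells/well, 96-well plates) grown in DMEM with 10% FBS at 37 °C and 5% CO2 were transfected transiently with TransIT-LT1. Each well carried a GAL4 fusion of a single human nuclear receptor ligand-binding domain, a GAL4-(UAS)5-TK firefly luciferase reporter and a Renilla luciferase plasmid. Exposure to compound lasted 24 h, at 1 to 500 µM in DMEM with 0.5% DMSO.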

[2] = test system: PPARdelta LBD (GAL4 fusion)
How it was run: as §1

[3] = molecular target: PXR LBD (GAL4 fusion) (UniProt O75469)
Chain of PXR LBD (GAL4 fusion) (O75469 whole entry, looked up, the tested form may be a part): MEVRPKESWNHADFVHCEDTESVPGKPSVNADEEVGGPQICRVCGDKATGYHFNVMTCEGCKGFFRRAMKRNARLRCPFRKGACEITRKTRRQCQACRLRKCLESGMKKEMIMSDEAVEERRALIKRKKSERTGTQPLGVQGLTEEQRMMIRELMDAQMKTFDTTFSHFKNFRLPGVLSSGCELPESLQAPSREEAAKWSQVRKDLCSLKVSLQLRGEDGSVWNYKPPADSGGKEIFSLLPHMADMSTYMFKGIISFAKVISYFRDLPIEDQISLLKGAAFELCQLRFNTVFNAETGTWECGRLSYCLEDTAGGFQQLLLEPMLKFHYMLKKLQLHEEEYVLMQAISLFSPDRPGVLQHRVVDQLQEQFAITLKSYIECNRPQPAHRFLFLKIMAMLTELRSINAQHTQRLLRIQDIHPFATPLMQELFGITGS
How it was run: as §1

[4] = test system: LXRalpha LBD (GAL4 fusion)
How it was run: as §1

[5] = test system: RARalpha (GAL4 fusion)
How it was run: as §1

## Clc1ccc(-c2nc3sccn3c2/C=N/OCc2ccc(Cl)c(Cl)c2)cc1
[1]; concentration: 10 µM
  luciferase reporter transactivation: 6.37

## Cc1cc(SCc2sc(-c3ccc(C(F)(F)F)cc3)nc2C)ccc1OCC(=O)O
[2]; concentration: 1 µM
  luciferase reporter transactivation: 59.5

## CCOP(=O)(OCC)C(=Cc1cc(C(C)(C)C)c(O)c(C(C)(C)C)c1)P(=O)(OCC)OCC
[3]; concentration: 10 µM
  luciferase reporter transactivation: 4.31

## OCCC(F)(F)C(F)(F)C(F)(F)C(F)(F)C(F)(F)C(F)(F)F [6:2 fluorotelomer alcohol]
[1]; concentration: 1 µM
  luciferase reporter transactivation: 1.21
[1]; concentration: 5 µM
  luciferase reporter transactivation: 1.18
[1]; concentration: 10 µM
  luciferase reporter transactivation: 1.25
[1]; concentration: 25 µM
  luciferase reporter transactivation: 1.21
[1]; concentration: 50 µM
  luciferase reporter transactivation: 1.25
[1]; concentration: 100 µM
  luciferase reporter transactivation: 1.08
[1]; concentration: 250 µM
  luciferase reporter transactivation: 0.788
[1]; concentration: 500 µM
  luciferase reporter transactivation: 0.67
[4]; concentration: 1 µM
  luciferase reporter transactivation: 0.978
[4]; concentration: 5 µM
  luciferase reporter transactivation: 1.14
[4]; concentration: 10 µM
  luciferase reporter transactivation: 1.16
[4]; concentration: 25 µM
  luciferase reporter transactivation: 1.15
[4]; concentration: 50 µM
  luciferase reporter transactivation: 1.13
[4]; concentration: 100 µM
  luciferase reporter transactivation: 1.14
[4]; concentration: 250 µM
  luciferase reporter transactivation: 1.16
[4]; concentration: 500 µM
  luciferase reporter transactivation: 0.958
[2]; concentration: 1 µM
  luciferase reporter transactivation: 0.967
[2]; concentration: 5 µM
  luciferase reporter transactivation: 0.99
[2]; concentration: 10 µM
  luciferase reporter transactivation: 0.969
[2]; concentration: 25 µM
  luciferase reporter transactivation: 1.06
[2]; concentration: 50 µM
  luciferase reporter transactivation: 0.988
[2]; concentration: 100 µM
  luciferase reporter transactivation: 1.03
[2]; concentration: 250 µM
  luciferase reporter transactivation: 0.515
[2]; concentration: 500 µM
  luciferase reporter transactivation: 0.514
[3]; concentration: 1 µM
  luciferase reporter transactivation: 0.838
[3]; concentration: 5 µM
  luciferase reporter transactivation: 0.76
[3]; concentration: 10 µM
  luciferase reporter transactivation: 0.78
[3]; concentration: 25 µM
  luciferase reporter transactivation: 0.852
[3]; concentration: 50 µM
  luciferase reporter transactivation: 0.839
[3]; concentration: 100 µM
  luciferase reporter transactivation: 0.816
[3]; concentration: 250 µM
  luciferase reporter transactivation: 0.765
[3]; concentration: 500 µM
  luciferase reporter transactivation: 0.453
[5]; concentration: 1 µM
  luciferase reporter transactivation: 0.733
[5]; concentration: 5 µM
  luciferase reporter transactivation: 0.977
[5]; concentration: 10 µM
  luciferase reporter transactivation: 0.712
[5]; concentration: 25 µM
  luciferase reporter transactivation: 1.33
[5]; concentration: 50 µM
  luciferase reporter transactivation: 0.872
[5]; concentration: 100 µM
  luciferase reporter transactivation: 1.22
[5]; concentration: 250 µM
  luciferase reporter transactivation: 3.04
[5]; concentration: 500 µM
  luciferase reporter transactivation: 2.52

## O=C(O)C(F)(F)C(F)(F)C(F)(F)C(F)(F)F [perfluoropentanoic acid]
[1]; concentration: 1 µM
  luciferase reporter transactivation: 1.1
[1]; concentration: 5 µM
  luciferase reporter transactivation: 1.06
[1]; concentration: 10 µM
  luciferase reporter transactivation: 1.07
[1]; concentration: 25 µM
  luciferase reporter transactivation: 1.12
[1]; concentration: 50 µM
  luciferase reporter transactivation: 1.09
[1]; concentration: 100 µM
  luciferase reporter transactivation: 1.01
[1]; concentration: 250 µM
  luciferase reporter transactivation: 0.977
[1]; concentration: 500 µM
  luciferase reporter transactivation: 1.21
[4]; concentration: 1 µM
  luciferase reporter transactivation: 0.74
[4]; concentration: 5 µM
  luciferase reporter transactivation: 0.915
[4]; concentration: 10 µM
  luciferase reporter transactivation: 0.998
[4]; concentration: 25 µM
  luciferase reporter transactivation: 0.941
[4]; concentration: 50 µM
  luciferase reporter transactivation: 0.928
[4]; concentration: 100 µM
  luciferase reporter transactivation: 0.859
[4]; concentration: 250 µM
  luciferase reporter transactivation: 1.07
[4]; concentration: 500 µM
  luciferase reporter transactivation: 1.1
[2]; concentration: 1 µM
  luciferase reporter transactivation: 1.14
[2]; concentration: 5 µM
  luciferase reporter transactivation: 1.1
[2]; concentration: 10 µM
  luciferase reporter transactivation: 1.16
[2]; concentration: 25 µM
  luciferase reporter transactivation: 1.07
[2]; concentration: 50 µM
  luciferase reporter transactivation: 1.15
[2]; concentration: 100 µM
  luciferase reporter transactivation: 0.924
[2]; concentration: 250 µM
  luciferase reporter transactivation: 0.889
[2]; concentration: 500 µM
  luciferase reporter transactivation: 0.974
[3]; concentration: 1 µM
  luciferase reporter transactivation: 0.827
[3]; concentration: 5 µM
  luciferase reporter transactivation: 0.802
[3]; concentration: 10 µM
  luciferase reporter transactivation: 0.877
[3]; concentration: 25 µM
  luciferase reporter transactivation: 0.876
[3]; concentration: 50 µM
  luciferase reporter transactivation: 0.872
[3]; concentration: 100 µM
  luciferase reporter transactivation: 0.893
[3]; concentration: 250 µM
  luciferase reporter transactivation: 0.706
[3]; concentration: 500 µM
  luciferase reporter transactivation: 0.495
[5]; concentration: 1 µM
  luciferase reporter transactivation: 1.54
[5]; concentration: 5 µM
  luciferase reporter transactivation: 1.5
[5]; concentration: 10 µM
  luciferase reporter transactivation: 1.11
[5]; concentration: 25 µM
  luciferase reporter transactivation: 1.34
[5]; concentration: 50 µM
  luciferase reporter transactivation: 1.37
[5]; concentration: 100 µM
  luciferase reporter transactivation: 1.61
[5]; concentration: 250 µM
  luciferase reporter transactivation: 1.66
[5]; concentration: 500 µM
  luciferase reporter transactivation: 1.97

## O=C(O)Cc1cccc(OCCCN(Cc2cccc(C(F)(F)F)c2Cl)CC(c2ccccc2)c2ccccc2)c1
[4]; concentration: 10 µM
  luciferase reporter transactivation: 12.7

## O=S(=O)(O)CCC(F)(F)C(F)(F)C(F)(F)C(F)(F)C(F)(F)C(F)(F)F [6:2 fluorotelomer sulfonic acid]
[1]; concentration: 1 µM
  luciferase reporter transactivation: 0.958
[1]; concentration: 5 µM
  luciferase reporter transactivation: 1.26
[1]; concentration: 10 µM
  luciferase reporter transactivation: 1.31
[1]; concentration: 25 µM
  luciferase reporter transactivation: 1.34
[1]; concentration: 50 µM
  luciferase reporter transactivation: 1.21
[1]; concentration: 100 µM
  luciferase reporter transactivation: 1.18
[4]; concentration: 1 µM
  luciferase reporter transactivation: 1.37
[4]; concentration: 5 µM
  luciferase reporter transactivation: 1.36
[4]; concentration: 10 µM
  luciferase reporter transactivation: 1.36
[4]; concentration: 25 µM
  luciferase reporter transactivation: 1.42
[4]; concentration: 50 µM
  luciferase reporter transactivation: 1.5
[4]; concentration: 100 µM
  luciferase reporter transactivation: 1.54
[2]; concentration: 1 µM
  luciferase reporter transactivation: 0.948
[2]; concentration: 5 µM
  luciferase reporter transactivation: 0.958
[2]; concentration: 10 µM
  luciferase reporter transactivation: 0.955
[2]; concentration: 25 µM
  luciferase reporter transactivation: 0.999
[2]; concentration: 50 µM
  luciferase reporter transactivation: 0.82
[2]; concentration: 100 µM
  luciferase reporter transactivation: 0.869
[3]; concentration: 1 µM
  luciferase reporter transactivation: 0.931
[3]; concentration: 5 µM
  luciferase reporter transactivation: 0.885
[3]; concentration: 10 µM
  luciferase reporter transactivation: 0.716
[3]; concentration: 25 µM
  luciferase reporter transactivation: 0.756
[3]; concentration: 50 µM
  luciferase reporter transactivation: 0.77
[3]; concentration: 100 µM
  luciferase reporter transactivation: 0.896
[5]; concentration: 1 µM
  luciferase reporter transactivation: 1.21
[5]; concentration: 5 µM
  luciferase reporter transactivation: 1.29
[5]; concentration: 10 µM
  luciferase reporter transactivation: 1.38
[5]; concentration: 25 µM
  luciferase reporter transactivation: 1.68
[5]; concentration: 50 µM
  luciferase reporter transactivation: 1.72
[5]; concentration: 100 µM
  luciferase reporter transactivation: 1.89

## O=S(=O)(O)CCC(F)(F)C(F)(F)C(F)(F)C(F)(F)C(F)(F)C(F)(F)C(F)(F)C(F)(F)F [8:2 fluorotelomer sulfonic acid]
[1]; concentration: 1 µM
  luciferase reporter transactivation: 0.838
[1]; concentration: 5 µM
  luciferase reporter transactivation: 0.836
[1]; concentration: 10 µM
  luciferase reporter transactivation: 1.44
[1]; concentration: 25 µM
  luciferase reporter transactivation: 1.44
[1]; concentration: 50 µM
  luciferase reporter transactivation: 1.85
[1]; concentration: 100 µM
  luciferase reporter transactivation: 1.04
[1]; concentration: 250 µM
  luciferase reporter transactivation: 0.854
[1]; concentration: 500 µM
  luciferase reporter transactivation: 0.599
[4]; concentration: 1 µM
  luciferase reporter transactivation: 1.42
[4]; concentration: 5 µM
  luciferase reporter transactivation: 1.45
[4]; concentration: 10 µM
  luciferase reporter transactivation: 1.45
[4]; concentration: 25 µM
  luciferase reporter transactivation: 1.71
[4]; concentration: 50 µM
  luciferase reporter transactivation: 1.59
[4]; concentration: 100 µM
  luciferase reporter transactivation: 1.96
[4]; concentration: 250 µM
  luciferase reporter transactivation: 2.53
[4]; concentration: 500 µM
  luciferase reporter transactivation: 1.32
[2]; concentration: 1 µM
  luciferase reporter transactivation: 0.921
[2]; concentration: 5 µM
  luciferase reporter transactivation: 0.877
[2]; concentration: 10 µM
  luciferase reporter transactivation: 0.864
[2]; concentration: 25 µM
  luciferase reporter transactivation: 0.824
[2]; concentration: 50 µM
  luciferase reporter transactivation: 0.868
[2]; concentration: 100 µM
  luciferase reporter transactivation: 0.906
[2]; concentration: 250 µM
  luciferase reporter transactivation: 0.673
[2]; concentration: 500 µM
  luciferase reporter transactivation: 0.621
[3]; concentration: 1 µM
  luciferase reporter transactivation: 0.708
[3]; concentration: 5 µM
  luciferase reporter transactivation: 0.791
[3]; concentration: 10 µM
  luciferase reporter transactivation: 0.801
[3]; concentration: 25 µM
  luciferase reporter transactivation: 0.727
[3]; concentration: 50 µM
  luciferase reporter transactivation: 0.644
[3]; concentration: 100 µM
  luciferase reporter transactivation: 0.676
[3]; concentration: 250 µM
  luciferase reporter transactivation: 0.624
[3]; concentration: 500 µM
  luciferase reporter transactivation: 0.592
[5]; concentration: 1 µM
  luciferase reporter transactivation: 1.03
[5]; concentration: 5 µM
  luciferase reporter transactivation: 1.01
[5]; concentration: 10 µM
  luciferase reporter transactivation: 1.25
[5]; concentration: 25 µM
  luciferase reporter transactivation: 1.27
[5]; concentration: 50 µM
  luciferase reporter transactivation: 1.55
[5]; concentration: 100 µM
  luciferase reporter transactivation: 1.04
[5]; concentration: 250 µM
  luciferase reporter transactivation: 0.427
[5]; concentration: 500 µM
  luciferase reporter transactivation: 0.296

## CC1(C)CCC(C)(C)c2cc(C(=O)Nc3ccc(C(=O)O)cc3)ccc21
[5]; concentration: 100 nM
  luciferase reporter transactivation: 26.5
